Values joined by “and” are separate entries in the source; they are usually repeats but may differ in a detail not shown here. Identical values can stand only once. Among all 5,500 compounds or so, about 2,000 (36%) were called active. Roughly 18% stayed inconclusive and do not appear here. Cut-off read from the data, not from the text of the source: active = normalized growth mostly below about 0.91 (no sharp cut-off); inconclusive = no clear call, values can overlap the other calls; inactive = mostly above about 0.92. The list shows a part of the results.
Experiment: chemical genetic growth profiling, strain panel (AID 1159580);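 note: tested at 20 µM; growth read once vehicle control cultures reached saturation at 30 °C; 1 = growth at the plate median or of vehicle wells; lower values mean less growth of the strain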
Conditions: S. cerevisiae deletion strains, growth OD

Measured: normalized growth

COc1cc([C@@H]2c3cc4c(cc3C(OC3O[C@@H]5COC(C)O[C@H]5[C@H](O)[C@H]3O)C3COC(=O)[C@@H]32)OCO4)cc(OC)c1O (some centres undefined)
inactive: locus YAL021C, strain ccr4, hits give low values 1.03 | locus YAL026C, strain drs2, hits give low values 1.05 | locus YAL030W, strain snc1, hits give low values 1.05 | locus YBL061C, strain skt5, hits give low values 1.02 | locus YBR009C, strain hhf1, hits give low values 1.01 | locus YBR021W, strain FUR4, hits give low values 0.961 | locus YBR023C, strain chs3, hits give low values 1.03 | locus YBR171W, strain sec66, hits give low values 1.07 | locus YBR229C, strain ROT2, hits give low values 1.01 | locus YBR231C, strain swc5, hits give low values 1.03 | locus YBR279W, strain paf1, hits give low values 1.02 | locus YCL011C, strain gbp2, hits give low values 1.04 | locus YCL016C, strain dcc1, hits give low values 1.02 | locus YCL029C, strain bik1, hits give low values 0.989 | locus YCL069W, strain vba3, hits give low values 1.05 | locus YCR088W, strain abp1, hits give low values 1.04 | locus YDL005C, strain med2, hits give low values 1.02 | locus YDL035C, strain GPR1, hits give low values 0.996 | locus YDL040C, strain nat1, hits give low values 1.03 | locus YDL074C, strain BRE1, hits give low values 0.947 | locus YDL101C, strain DUN1, hits give low values 1 | locus YDL134C, strain PPH21, hits give low values 1.01 | locus YDL185W, strain tfp1, hits give low values 0.979 | locus YDL192W, strain arf1, hits give low values 0.991 | locus YDR001C, strain nth1, hits give low values 1.02 | locus YDR069C, strain doa4, hits give low values 1.04 | locus YDR101C, strain arx1, hits give low values 0.981 | locus YDR137W, strain rgp1, hits give low values 1.06 | locus YDR159W, strain sac3, hits give low values 0.987 | locus YDR162C, strain NBP2, hits give low values 1.03 | locus YDR195W, strain ref2 1.03 | locus YDR297W, strain sur2, hits give low values 1.02 | locus YDR318W, strain mcm21, hits give low values 1.01 | locus YDR334W, strain swr1, hits give low values 1.06 | locus YDR335W, strain msn5, hits give low values 1.05 | locus YDR388W, hits give low values 1 | locus YDR392W, strain spt3, hits give low values 0.948 | locus YDR502C, strain sam2, hits give low values 0.974 | locus YEL003W, strain gim4, hits give low values 1.04 | locus YEL037C, strain rad23, hits give low values 1.05 | locus YEL061C, strain CIN8 (second series), hits give low values 1.03 | locus YEL061C, strain CIN8, hits give low values 1.01 | locus YER015W, strain faa2, hits give low values 1.03 | locus YER016W, strain bim1, hits give low values 1.03 | locus YER110C, hits give low values 0.993 | locus YER111C, strain swi4, hits give low values 1.03 | locus YER155C, strain BEM2 (second series), hits give low values 1.05 | locus YER155C, strain BEM2, hits give low values 0.981 | locus YER167W, strain BCK2, hits give low values 0.998 | locus YFR010W, strain ubp6, hits give low values 1.02 | locus YGL078C, strain dbp3, hits give low values 0.976 | locus YGL086W, strain mad1, hits give low values 0.965 | locus YGL167C, strain pmr1, hits give low values 1.05 | locus YGL173C, strain kem1, hits give low values 1.02 | locus YGL227W, strain vid30, hits give low values 1.03 | locus YGL240W, strain doc1, hits give low values 0.994 | locus YGL248W, strain PDE1, hits give low values 1.01 | locus YGL253W, strain hxk2, hits give low values 1.05 | locus YGR078C, strain PAC10, hits give low values 1.01 | locus YGR135W, strain pre9, hits give low values 1.02 | locus YGR252W, strain gcn5, hits give low values 1.02 | locus YHR013C, strain ard1, hits give low values 1.04 | locus YHR027C, strain rpn1, hits give low values 1.01 | locus YHR030C, strain SLT2, hits give low values 0.998 and 1.06 | locus YHR079C, strain IRE1 (second series), hits give low values 0.992 | locus YHR079C, strain IRE1, hits give low values 1.12 | locus YHR094C, strain hxt1, hits give low values 0.995 | locus YHR129C, strain ARP1, hits give low values 0.998 | locus YHR142W, strain chs7, hits give low values 1.06 | locus YHR200W, strain rpn10, hits give low values 1 | locus YIL066C, strain RNR3, hits give low values 0.997 | locus YIL073C, strain SPO22, hits give low values 0.958 | locus YIL125W, strain kgd1, hits give low values 0.997 | locus YIR030C, strain dcg1, hits give low values 0.995 | locus YJL092W, strain hpr5, hits give low values 1.04 | locus YJL095W, strain BCK1 (second series), hits give low values 1.03 | locus YJL095W, strain BCK1, hits give low values 1.03 and 1.06 | locus YJL115W, strain asf1, hits give low values 1.04 | locus YJL129C, strain trk1, hits give low values 1.05 | locus YJL134W, strain LCB3, hits give low values 0.998 | locus YJL154C, strain vps35, hits give low values 1.02 | locus YJL164C, strain tpk1, hits give low values 1.05 | locus YJL166W, strain qcr8, hits give low values 1.02 | locus YJL168C, strain set2, hits give low values 0.998 | locus YJL187C, strain SWE1 (second series), hits give low values 1 | locus YJR043C, strain POL32, hits give low values 0.992 | locus YJR066W, strain TOR1, hits give low values 0.995 | locus YKL009W, strain mrt4, hits give low values 1.06 | locus YKL068W, hits give low values 0.995 | locus YKL085W, strain MDH1 (second series), hits give low values 1.01 | locus YKL085W, strain MDH1, hits give low values 1.01 | locus YKL160W, strain elf1, hits give low values 1.02 | locus YKL190W, strain CNB1, hits give low values 1.02 | locus YKR001C, strain vps1, hits give low values 1.01 | locus YKR026C, strain gcn3, hits give low values 1.04 | locus YKR091W, strain srl3, hits give low values 1.03 | locus YLL001W, strain dnm1, hits give low values 1.04 | locus YLL026W, hits give low values 1.04 | locus YLL041C, strain sdh2, hits give low values 1.02 | locus YLR027C, strain aat2, hits give low values 1.05 | locus YLR039C, strain RIC1, hits give low values 1.01 | locus YLR058C, strain SHM2, hits give low values 1.02 | locus YLR102C, strain apc9, hits give low values 0.999 | locus YLR113W, strain HOG1, hits give low values 1.06 | locus YLR221C, strain rsa3, hits give low values 1.04 | locus YLR258W, strain gsy2, hits give low values 1.03 | locus YLR262C, strain YPT6 (second series), hits give low values 1.05 | locus YLR262C, strain YPT6, hits give low values 1.01 | locus YLR268W, strain sec22, hits give low values 0.957 | locus YLR320W, strain mms22, hits give low values 1 | locus YLR330W, strain CHS5, hits give low values 1.02 | locus YLR342W, strain FKS1 (second series), hits give low values 1.01 | locus YLR342W, strain FKS1, hits give low values 1.02 | locus YLR357W, strain rsc2, hits give low values 1.04 | locus YLR370C, strain arc18, hits give low values 1.04 | locus YLR371W, strain rom2, hits give low values 0.979 | locus YLR384C, strain iki3, hits give low values 1.02 | locus YLR418C, strain cdc73, hits give low values 0.998 | locus YML016C, strain PPZ1, hits give low values 0.999 | locus YML032C, strain rad52, hits give low values 0.982 | locus YML120C, strain ndi1, hits give low values 1.03 | locus YML124C, strain tub3, hits give low values 0.996 | locus YMR058W, strain fet3, hits give low values 1.02 | locus YMR078C, strain ctf18, hits give low values 0.996 | locus YMR125W, strain sto1, hits give low values 1.07 | locus YMR129W, hits give low values 1.04 | locus YMR205C, strain PFK2, hits give low values 1.02 | locus YMR223W, strain ubp8, hits give low values 1 | locus YMR231W, strain pep5, hits give low values 1.03 | locus YMR307W, strain GAS1, hits give low values 1.06 | locus YNL067W, strain RPL9B, hits give low values 1.01 | locus YNL071W, strain lat1, hits give low values 1.04 | locus YNL153C, strain GIM3, hits give low values 1.02 | locus YNL183C, strain NPR1, hits give low values 0.995 | locus YNL209W, strain ssb2, hits give low values 1.03 | locus YNL233W, strain BNI4, hits give low values 0.991 | locus YNL248C, strain rpa49, hits give low values 1.02 | locus YNL250W, strain rad50, hits give low values 0.96 | locus YNL271C, strain bni1, hits give low values 0.984 | locus YNL298W, strain CLA4, hits give low values 0.994 | locus YNL307C, strain MCK1, hits give low values 0.996 | locus YNL322C, strain KRE1 (second series), hits give low values 1.03 | locus YNL322C, strain KRE1, hits give low values 1.01 | locus YNR049C, strain mso1, hits give low values 1.03 | locus YNR052C, strain pop2, hits give low values 0.985 | locus YOL012C, strain htz1 0.834 | locus YOL147C, strain pex11, hits give low values 1 | locus YOR001W, strain rrp6, hits give low values 1.03 | locus YOR061W, strain CKA2, hits give low values 0.996 | locus YOR069W, strain VPS5, hits give low values 0.991 | locus YOR070C, strain gyp1, hits give low values 1.04 | locus YOR080W, strain dia2, hits give low values 1.02 | locus YOR083W, strain WHI5, hits give low values 0.979 | locus YOR106W, strain vam3, hits give low values 1.04 | locus YOR136W, strain idh2, hits give low values 0.971 | locus YOR144C, strain elg1, hits give low values 0.998 | locus YOR184W, strain ser1, hits give low values 1 | locus YOR231W, strain MKK1, hits give low values 1.05 | locus YOR265W, strain rbl2, hits give low values 1.01 | locus YOR270C, strain vph1, hits give low values 1.15 | locus YOR290C, strain snf2, hits give low values 1.04 | locus YOR316C, strain cot1, hits give low values 0.997 | locus YPL051W, strain arl3, hits give low values 1.04 | locus YPL055C, strain LGE1, hits give low values 1.01 | locus YPL078C, strain atp4, hits give low values 1.04 | locus YPL106C, strain sse1, hits give low values 1.07 | locus YPL240C, strain hsp82, hits give low values 1.02 | locus YPL241C, strain CIN2, hits give low values 1.01 | locus YPL256C, strain CLN2, hits give low values 1.08 | locus YPR119W, strain clb2, hits give low values 0.998 | locus YPR141C, strain kar3, hits give low values 0.99 | locus YPR163C, strain tif3, hits give low values 0.985 | locus YPR167C, strain met16, hits give low values 1.01 | strain wtn01, hits give low values 0.97

— PubChem BioAssay AID1159580 (chemical genetic matrix, 2015)
